Assay outcomes (PubChem BioAssay)
KDM5B inh = inhibitors of human KDM5B histone demethylase. Potency, µM (series often up to 57.7 µM), hits mostly inhibitors. AID 1347165. KDM5B demethylase, FDH-coupled NADH fluorescence (FDH is formaldehyde dehydrogenase). Q9UGL1. 220,000 compounds, 2.6% hits; also: nearly all actives have a fitted effect of over 70% in size
Target sequence (Q9UGL1 whole entry, looked up): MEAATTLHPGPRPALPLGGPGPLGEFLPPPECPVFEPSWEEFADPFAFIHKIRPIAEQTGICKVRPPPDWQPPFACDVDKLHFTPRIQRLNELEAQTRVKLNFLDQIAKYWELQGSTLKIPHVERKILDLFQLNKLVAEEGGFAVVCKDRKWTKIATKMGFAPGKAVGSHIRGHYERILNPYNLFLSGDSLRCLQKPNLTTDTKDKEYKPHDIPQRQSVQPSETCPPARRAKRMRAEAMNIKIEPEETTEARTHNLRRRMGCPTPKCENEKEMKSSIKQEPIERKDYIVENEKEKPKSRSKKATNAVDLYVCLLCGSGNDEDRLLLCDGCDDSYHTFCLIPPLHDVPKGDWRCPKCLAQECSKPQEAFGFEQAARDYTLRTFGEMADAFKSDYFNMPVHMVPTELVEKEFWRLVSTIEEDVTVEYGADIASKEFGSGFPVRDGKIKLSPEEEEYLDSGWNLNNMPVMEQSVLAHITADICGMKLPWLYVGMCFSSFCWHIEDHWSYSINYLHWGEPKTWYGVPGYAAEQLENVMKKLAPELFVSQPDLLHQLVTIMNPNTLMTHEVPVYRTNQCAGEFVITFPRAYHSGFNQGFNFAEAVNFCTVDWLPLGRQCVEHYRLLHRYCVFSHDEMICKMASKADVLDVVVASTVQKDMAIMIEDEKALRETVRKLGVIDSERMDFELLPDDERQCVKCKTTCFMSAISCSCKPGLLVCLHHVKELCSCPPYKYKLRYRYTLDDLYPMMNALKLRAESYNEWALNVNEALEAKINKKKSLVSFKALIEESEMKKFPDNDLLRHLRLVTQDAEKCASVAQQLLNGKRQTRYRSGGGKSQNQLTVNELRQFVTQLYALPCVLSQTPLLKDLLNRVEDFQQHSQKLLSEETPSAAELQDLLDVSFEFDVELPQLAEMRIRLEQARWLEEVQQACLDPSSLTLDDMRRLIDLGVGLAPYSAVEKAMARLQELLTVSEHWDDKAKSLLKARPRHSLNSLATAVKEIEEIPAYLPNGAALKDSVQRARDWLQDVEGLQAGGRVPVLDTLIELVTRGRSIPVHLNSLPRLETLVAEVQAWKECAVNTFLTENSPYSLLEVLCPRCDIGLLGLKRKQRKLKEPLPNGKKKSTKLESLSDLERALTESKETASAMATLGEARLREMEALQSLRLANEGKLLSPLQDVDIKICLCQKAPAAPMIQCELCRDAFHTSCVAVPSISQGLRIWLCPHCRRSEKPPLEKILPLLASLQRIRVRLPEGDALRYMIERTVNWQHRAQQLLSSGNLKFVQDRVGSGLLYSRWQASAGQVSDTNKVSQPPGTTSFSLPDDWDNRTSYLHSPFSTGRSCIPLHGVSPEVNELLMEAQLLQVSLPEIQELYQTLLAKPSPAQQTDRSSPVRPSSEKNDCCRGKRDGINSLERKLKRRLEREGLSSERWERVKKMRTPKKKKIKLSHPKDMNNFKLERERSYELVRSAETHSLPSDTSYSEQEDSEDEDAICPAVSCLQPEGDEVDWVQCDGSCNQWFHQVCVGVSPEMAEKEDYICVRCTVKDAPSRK
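Coupled FDH/NAD⁺ fluorescence readout. KDM5BΔAP 200 nM final; compound titration, 10 min RT preincubation; substrate mix 12.5 µM H3K4me3, 25 µM 2-OG, 50 µM Fe(II), 100 µM ascorbate, 0.25 mM NAD⁺, 0.25 U/mL FDH; ΔRFU over 30 min.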
SNCA expr inhib = SNCA gene expression inhibition; Potency, µM (top dose mostly 57.2 µM), most hits filed as inhibitors; HEK-293 SNCA-luciferase knock-in, luminescence, 24 h; AID 1671194; 140,000 compounds, 0.17% hits; also: nearly all actives have a fitted effect of over 45% in size
HEK293 viab = counter-screen for SNCA expression inhibitors: cell viability; HEK-293-SNCA-luc viability, GF-AFC fluorescence, 24 h; AID 1671193; Potency, µM (titrated, usually from 57.1 µM), actives largely listed as cytotoxic; 150,000 compounds, 0.12% hits; also: nearly all actives have a fitted effect of over 30% in size
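HEK-293-SNCA-luc cells (1500/well) plated 24 h, then exposed 24 h to a dilution series; GF-AFC added 30 min at 37C, fluorescence 405/540 nm; normalised to medium-only and DMSO wells, Hill fit.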
IP6K1 inh = blocks human inositol hexakisphosphate kinase 1. Q92551. IP6K1 kinase, ADP-Glo luminescence, 2 h; active compounds read low. activity change, % (series mostly up to about 58 µM). 140,000 compounds, 0.81% hits. AID 1645851; in the data active = activity change below about -25%
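ADP-Glo luminescence measures ADP made by human IP6K1 during a 2 h RT reaction with ATP/IP6 (mix at 1.3 mM/130 uM); top library doses 57.5 and 19.1 uM final.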
Numbers stand for hits. Compounds with a hit are over-represented: about 2.9% of the library has one in this group of screens. Unless noted, calls follow the shape of the dose curve; as a rule, active = well fitted curve in the direction sought with a large enough effect; inconclusive = small, poorly fitted or top-dose-only effect, or another doubt; inactive = no such curve, though single readings can be large; an effect the other way counts as inactive or inconclusive.

How did Cc1ccc(-c2ccc3nnc(CNC(=O)c4cccc(N(C)C)c4)n3n2)cc1 do in these assays?
KDM5B inh: inactive; SNCA expr inhib: inactive; HEK293 viab: inactive; IP6K1 inh: inactive

How did O=C(c1ccccc1)N1CCCn2cc(-c3ccc4c(c3)OCO4)nc21 do in these assays?
KDM5B inh: inconclusive; SNCA expr inhib: inactive; HEK293 viab: inconclusive; IP6K1 inh: inactive

How did CCN(CC)c1cc(CCC(=O)NCc2ccccc2OC)ccn1 do in these assays?
KDM5B inh: 25µM; SNCA expr inhib: inactive; HEK293 viab: inactive; IP6K1 inh: inactive

Results for Cn1cccc1CN1CCC2(CC1)CC(=O)c1ccc(Cl)cc1O2 ?
KDM5B inh: inactive; SNCA expr inhib: inactive; HEK293 viab: inactive; IP6K1 inh: inactive

How did COc1ncccc1-c1cnc2[nH]cc(CC(=O)N3CCOCC3)c2c1 do in these assays?
KDM5B inh: 35µM; SNCA expr inhib: inactive; HEK293 viab: inactive; IP6K1 inh: inactive

What do the screens show for `O=C(O)C1=NOC2CN(Cc3cccc(C(F)(F)F)c3)CC12` (stereo not drawn)?
KDM5B inh: 100µM; SNCA expr inhib: inactive; HEK293 viab: inactive; IP6K1 inh: inactive

What do the screens show for `O=S(=O)(Nc1cccc(C#Cc2cccs2)c1)c1cccs1`?
KDM5B inh: inactive

How did CN1[C@@H](CCC(=O)N2CCN(c3ccccn3)CC2)CNC(=O)[C@@H]2[C@H]1CCN2Cc1ccc(O)cc1 do in these assays?
KDM5B inh: 32µM; SNCA expr inhib: inactive; HEK293 viab: inactive; IP6K1 inh: inactive

How did COc1ccc(NC(=O)C2(C)CN(C)Cc3ccc(NCc4ccccc4)nc32)cn1 (stereo not drawn) do in these assays?
KDM5B inh: 32µM; SNCA expr inhib: inconclusive; HEK293 viab: inconclusive; IP6K1 inh: inactive

Results for O=C1NCc2ccccc2CC12CCCN(Cc1cc(F)ccc1O)C2 (stereo not drawn) ?
KDM5B inh: inactive; SNCA expr inhib: inactive; HEK293 viab: inactive; IP6K1 inh: inactive

What do the screens show for `COc1cccc(-c2cc(-c3ccc(OC)nc3)c3cncn3c2)c1`?
KDM5B inh: 31.6µM; SNCA expr inhib: inactive; HEK293 viab: inactive; IP6K1 inh: inactive

Results for COc1ccc(S(=O)(=O)N(CC(=O)NC2CCCCCC2)c2ccc(C)cc2)cc1OC ?
KDM5B inh: inactive

What do the screens show for `CN1CCC2(C1)CN(CC1CCOCC1)c1ccc(C(=O)NCCOc3ccccc3)cc12` (stereo not drawn)?
KDM5B inh: 22µM; SNCA expr inhib: inactive; HEK293 viab: inactive; IP6K1 inh: inactive

Results for COc1ccc(-c2cc(-c3cnn(C)c3)cn3cncc23)cc1 ?
KDM5B inh: 35.5µM; SNCA expr inhib: inactive; HEK293 viab: inactive; IP6K1 inh: inactive

How did COc1ccc(-c2nc3c(C)cccc3cc2CN2CC[C@@H](O)C2)cc1 do in these assays?
KDM5B inh: 18µM; SNCA expr inhib: inactive; HEK293 viab: inconclusive; IP6K1 inh: inactive

How did COC(=O)N1CCCN(c2nc3ncccc3o2)CC1 do in these assays?
KDM5B inh: 25µM; SNCA expr inhib: inactive; HEK293 viab: inactive; IP6K1 inh: inactive

How did CC1=C[C@@H](CN2CCN(c3ncccn3)CC2)[C@H](C(C)C)C[C@H]1Cc1nnc(COc2ccc(F)cc2)o1 do in these assays?
KDM5B inh: inconclusive; SNCA expr inhib: inconclusive; HEK293 viab: inconclusive; IP6K1 inh: inactive

What do the screens show for `COc1ccc(NC(=O)c2nc3ccccc3nc2N2CCOCC2)cc1`?
KDM5B inh: inactive

How did O=C(CCC(=O)c1ccc(F)cc1)OCC(=O)c1ccc([N+](=O)[O-])cc1 do in these assays?
KDM5B inh: inactive

What do the screens show for `CC(C)N1C[C@H](O)C[C@H]1c1nnc2n1CCN(C(=O)C1CCOCC1)CC2`?
KDM5B inh: inactive; SNCA expr inhib: inactive; HEK293 viab: inactive; IP6K1 inh: inactive

Results for Cc1noc2c(-c3cccnc3NCC3CCOCC3)cc(-c3ccccc3)nc12 ?
KDM5B inh: 32µM; SNCA expr inhib: inactive; HEK293 viab: inactive; IP6K1 inh: inactive

What do the screens show for `Cc1ccc(NC(=O)CN(C)S(=O)(=O)c2ccc(C(=O)N3CCOCC3)s2)c(C)c1`?
KDM5B inh: inactive

How did COc1ccc(-c2nccn3cc(C(=O)NCCc4ccccn4)nc23)cc1 do in these assays?
KDM5B inh: 25µM; SNCA expr inhib: inactive; HEK293 viab: inactive; IP6K1 inh: inactive

How did O=C(c1nnn2cc(-c3ccccc3)[nH]c(=O)c12)N1CCCCCC1 do in these assays?
KDM5B inh: inconclusive; SNCA expr inhib: inactive; HEK293 viab: inactive; IP6K1 inh: inactive

What do the screens show for `Nc1ccc(C(=O)O)c([N+](=O)[O-])c1`?
KDM5B inh: inactive

How did COCCN1CCC2(CCC1=O)CCN(C(=O)C1CCOCC1)CC2 do in these assays?
KDM5B inh: inactive; SNCA expr inhib: inactive; HEK293 viab: inactive; IP6K1 inh: inactive

What do the screens show for `CC(C)CN(C)C(=O)c1cc(-c2cnn(C(C)C)c2)nc2cc(F)ccc12`?
KDM5B inh: 28µM; SNCA expr inhib: inconclusive; HEK293 viab: inconclusive; IP6K1 inh: inactive

Results for CC(=O)Oc1c(-c2ccc(NC(=O)c3ccco3)cc2)c(-c2cccc(F)c2)nn1-c1ccc(C)cc1 ?
KDM5B inh: inconclusive; SNCA expr inhib: inactive; HEK293 viab: inactive; IP6K1 inh: inactive

Results for Cc1ccc(N2CCN(C(=O)CCc3ccnc(N4CCOCC4)c3)CC2)cc1 ?
KDM5B inh: inactive; SNCA expr inhib: inactive; HEK293 viab: inactive; IP6K1 inh: inactive

What do the screens show for `COCCNC(=O)c1cc(-c2ccc(OC)cc2)nc2c1c(C1CCCN1)nn2C` (stereo not drawn)?
KDM5B inh: 79.4µM; SNCA expr inhib: inactive; HEK293 viab: inactive; IP6K1 inh: inactive

How did COc1ncccc1-c1cnc2[nH]cc(CC(=O)Nc3ccccn3)c2c1 do in these assays?
KDM5B inh: 35µM; SNCA expr inhib: inactive; HEK293 viab: inactive; IP6K1 inh: inactive

How did Cc1ccccc1-c1cnc2[nH]cc(CC(=O)Nc3ccn(C)n3)c2c1 do in these assays?
KDM5B inh: 32µM; SNCA expr inhib: inactive; HEK293 viab: inactive; IP6K1 inh: inactive

What do the screens show for `CCN(CC)c1cc(CCC(=O)NCc2cc(OC)ccc2OC)ccn1`?
KDM5B inh: 14µM; SNCA expr inhib: inactive; HEK293 viab: inactive; IP6K1 inh: inactive

What do the screens show for `COc1ccc(-c2noc([C@@H]3Cc4nc[nH]c4CN3Cc3ccc(C)cc3)n2)cc1`?
KDM5B inh: inconclusive; SNCA expr inhib: inconclusive; HEK293 viab: inconclusive; IP6K1 inh: inactive

How did Cc1cn2nc(C(=O)Nc3ccc(Cl)c(C)c3)cc2c(N2CCSCC2)n1 do in these assays?
KDM5B inh: 22µM; SNCA expr inhib: inactive; HEK293 viab: inactive; IP6K1 inh: inactive

How did CC(=O)NC1CCN(c2nc3ncccc3o2)CC1 do in these assays?
KDM5B inh: 28µM; SNCA expr inhib: inactive; HEK293 viab: inactive; IP6K1 inh: inactive

Results for CCN(Cc1cc(=O)[nH]c2c(C)cc(C)cc12)C(=O)Nc1cc(C)ccc1OC ?
KDM5B inh: inactive

Results for CCOc1ccccc1Nc1nc(-c2cc3cccc(OC)c3oc2=O)cs1 ?
KDM5B inh: inactive

What do the screens show for `O=C(Nc1cccc(-c2nnnn2C2CC2)c1)C1CCCC1`?
KDM5B inh: inactive
